Assay results from PubChem BioAssay AID485344 (National Center for Advancing Translational Sciences (NCATS), 2010).
Out of some 340,000 compounds screened, about 6,900 (2%) were called active. Only a selection was taken, and actives are over-represented in it overall. Values without a mark were called inactive. Cut-off read from the data, not from the text of the source: active = inhibition above about 30%; inactive = below that, where a call was filed.
Note: 0% is about no effect.

The molecules below were run against D(2) dopamine receptor (Homo sapiens) (UniProt P14416) (assay: HTS Assay for Allosteric Antagonists of the Human D2 Dopamine Receptor: Primary Screen for Antagonists). Conditions: HEK293 TREx D2 cells, calcium flux, dopamine EC80; at 10 µM; stronger effect = higher value.
Chain of D(2) dopamine receptor (Homo sapiens) (P14416 whole entry, looked up): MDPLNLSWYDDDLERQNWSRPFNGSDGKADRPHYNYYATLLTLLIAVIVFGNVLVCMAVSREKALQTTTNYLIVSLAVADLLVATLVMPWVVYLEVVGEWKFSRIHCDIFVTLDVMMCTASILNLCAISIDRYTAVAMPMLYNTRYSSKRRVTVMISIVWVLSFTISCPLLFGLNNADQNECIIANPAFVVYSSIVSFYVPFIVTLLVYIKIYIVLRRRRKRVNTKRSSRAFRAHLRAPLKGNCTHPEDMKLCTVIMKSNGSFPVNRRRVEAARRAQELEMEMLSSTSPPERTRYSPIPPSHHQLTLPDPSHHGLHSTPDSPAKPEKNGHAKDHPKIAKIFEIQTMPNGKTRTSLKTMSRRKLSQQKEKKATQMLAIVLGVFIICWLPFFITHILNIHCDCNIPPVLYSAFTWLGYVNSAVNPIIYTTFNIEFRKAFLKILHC
Text: NIH Chemical Genomics Center [NCGC] NIH Molecular Libraries Probe Centers Network [MLPCN] MLPCN Grant: NS064831-01 Assay Submitter (PI): David Sibley Dopamine receptors (DARs) are involved in the etiology and/or therapy of a number of neuropsychiatric and endocrine disorders. For instance, all receptor-based antiparkinsonian drugs work via stimulating the D2 DAR subtype whereas all FDA-approved antipsychotic agents are antagonists of this receptor. […] There are three different types of allosteric modulators that we are seeking, two of which will stimulate or augment receptor signaling, allosteric agonists and potentiators, while the third, allosteric antagonists, will attenuate receptor signaling. The present primary screening assay measures compound antagonism after an EC80 addition of dopamine by tracking calcium flux in a […], inducible Hek293 Trex D2 cell line.
Freshly passaged cells are plated in 1536 well black, clear bottom plates at a density of 4000 cells/well in 3 ul of complete media containing 1x tetracycline inducer. After an overnight incubation at 30 C in 5% CO2, cells are loaded with 2 ul of the no wash Calcium Assay Kit (ABD Bioquest) and incubated at room temperature for 30 to 90 minutes. Agonist read: A 10 cycle (1 second/cycle) baseline measurement is taken and then the FDSS online 1536 pintool delivers 23 nl of compound library (as well as dopamine controls) to the plate. The plate is measured for kinetically at 1 cycle/sec for 180 seconds. Following the 180 second read, 1 ul of an EC80 (negative modulation assay) is delivered by an onboard pipette head. Measurements are taken kinetically for an additional 180 seconds.
For `COC(=O)C1=C(c2ccc(Cl)c(C(F)(F)F)c2)C[C@@H]2CC[C@H]1N2C(=O)NC(C)C`, the inhibition was -9.37%.
`COc1ccccc1CN1CCN(C(=O)Cc2ccccc2)CC1` gave an inhibition of -40.7%.
Molecule `COC(=O)C1=C(c2ccc(Cl)c(C(F)(F)F)c2)C[C@@H]2CC[C@H]1N2C(=O)NC1CC1` has an inhibition of -0.929%.
Work on `Cc1cc(=O)oc2c(C)c(OCC(=O)N3CCN(Cc4ccc5c(c4)OCO5)CC3)ccc12` yielded an inhibition of 3.54%.
In the case of `CCN1CCN(Cc2cc(OC)c3c(c2)OCO3)CC1`, the inhibition was -21.1%.
`COC(=O)C1=C(c2ccc3ccccc3c2)C[C@@H]2CC[C@H]1N2C(=O)NCCO` was tested, and the inhibition was -12.6%.
For `CCc1ccc(OCC(=O)N2CCN(CC(=O)Nc3ccccc3Cl)CC2)cc1`, the inhibition was -8.62%.
In the case of `Oc1cc2c(cc1CN1CCN(c3ccccc3)CC1)OCO2`, the inhibition was 108% (active).
`COC(=O)C1=C(c2ccc(-c3ccccc3)c(F)c2)C[C@@H]2CC[C@H]1N2C(=O)NCc1ccc(F)cc1` showed an inhibition of -5.61%.
`NCC(O)c1ccc(O)cc1` (stereo not given) was tested, and the inhibition was 32.1% (active).
Work on `O=C(Cc1ccccc1[N+](=O)[O-])N1CCN(Cc2ccc3c(c2)OCO3)CC1` yielded an inhibition of -19.1%.
For `CCOC(=O)C1(CCc2ccccc2)CCN(Cc2ccco2)CC1`, the inhibition was 1.26%.
Work on `CN1CCC(OC(=O)c2cccc(F)c2)CC1` yielded an inhibition of 8.08%.
In the case of `COC(=O)C1=C(c2cccc(OCc3ccccc3)c2)C[C@@H]2CC[C@H]1N2C(=O)NNCc1ccccc1`, the inhibition was -6.45%.
`c1cncc(CNCCc2c[nH]c3ccccc23)c1` was tested, and the inhibition was 33% (active).
Work on `O=C(O)CCn1cc(C=C2C(=O)NC(=S)NC2=O)c(-c2cccc(Br)c2)n1` yielded an inhibition of 18.3%.
With `COc1ccc(C(=O)C2CN(C)CC2C(=O)c2ccc(OC)cc2)cc1` (stereo not given) the inhibition was 4.54%.
`COc1ccc(CNCCc2c[nH]c3ccccc23)cc1OC` gave an inhibition of 22.9%.
`CCc1cccc2c(C#N)cn(CC(=O)N3CCOCC3)c12` showed an inhibition of -4.1%.
`COC(=O)C1=C(c2cccc(OCc3ccccc3)c2)C[C@@H]2CC[C@H]1N2C(=O)NCc1ccc(Br)cc1` gave an inhibition of -11.9%.
For `COc1ccc(CN2CCN(c3ccccc3F)CC2)c(OC)c1`, the inhibition was 76.4% (active).
With `Cn1c(O)c(C(=Nc2ccc(F)cc2)c2ccccc2)c(=O)n(C)c1=O` the inhibition was -2.27%.
In the case of `COC(=O)C1=C(c2ccc(F)cc2OCc2ccccc2)C[C@@H]2CC[C@H]1N2C(=O)NCc1ccc(Cl)cc1`, the inhibition was -5.86%.
For `Cc1ccc(C2CN(C)CC2C(=O)c2ccc(F)cc2)cc1` (stereo not given), the inhibition was 70% (active).
`COC(=O)C1=C(c2ccc(F)cc2OCc2ccccc2)C[C@@H]2CC[C@H]1N2C(=O)NCc1ccc2[nH]ccc2c1` gave an inhibition of 4.27%.
`Cc1ccccc1NC(=O)COC(=O)c1cc(C)n(C2CC2)c1C` showed an inhibition of 6.13%.
`Fc1ccc(N2CCN(Cc3ccc4c(c3)OCO4)CC2)cc1` was tested, and the inhibition was 65.6% (active).
In the case of `CN1CCC(N(C)Cc2cccnc2)CC1`, the inhibition was 11.8%.
Molecule `COC(=O)C1=C(c2ccccc2OCc2ccccc2)C[C@@H]2CC[C@H]1N2C(=O)NCc1ccc(OC)cc1` has an inhibition of -2.56%.
Work on `C[C@]12CC[C@H](O)C[C@H]1CC[C@@H]1C2CC[C@]2(C)[C@@H](C3=CC(=O)OC3)[C@@H](O)C[C@]12O` (stereo not given in full) yielded an inhibition of 8.92%.
Work on `Fc1cccc(F)c1CN1CCN(Cc2c(F)cccc2F)CC1` yielded an inhibition of -7.4%.
For `CCOC(=O)C1(Cc2ccc(Cl)cc2)CCN(C(C)CCn2cccn2)CC1` (stereo not given), the inhibition was 77.6% (active).
In the case of `COC(=O)C1=C(c2ccc(F)cc2OCc2ccccc2)C[C@@H]2CC[C@H]1N2C(=O)NCc1ccc(OC)c(OC)c1`, the inhibition was -1.84%.
`CC(C)c1ccc(O)c(CN2CCN(c3ccccc3)CC2)c1` gave an inhibition of -16.3%.
With `c1cncc(CNC2=NCCC2)c1` the inhibition was -1.77%.
